The panel holds about 83,000 compounds, 20% with a hit somewhere; the sample as a whole holds those more often.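 Plates (96-well) were seeded with cells, treated with compound at one concentration, and incubated for 48 hours before percent growth was determined.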 Calls of active or inactive are those of the source. How the source made its calls: active means growth percent below 10; inactive means the rest.
Tested on: A549/ATCC NSCLC
Assay: NCI-60 one-dose screen, 48 h (100 = growth as untreated, 0 = no growth, -100 = all killed)
Details: 10 µM

Which growth does the source give for CCCOCC(O)CNCCN (stereo not given) here?
Its growth is 102% (inactive).

For O=C(Nc1ccc(OCc2nnc(-c3ccccc3)o2)c(F)c1)Nc1ccc(Cl)c(Cl)c1, which growth is on record?
Its growth is 55.5% (inactive).

Cc1[nH]nc2c(=S)[nH]c(=O)[nH]c12 was tested. Which growth did it give?
The growth was 100% (inactive).

For CCC(OC(=O)CC(C)C)c1ccccc1 (stereo not given), which growth is on record?
The growth was 80.6% (inactive).

Which growth does the source give for C/C=C\COc1cc(C)c(Cl)cc1Cl here?
The growth was 91.8% (inactive).

How did the growth turn out when CC(=O)N(O)c1ccc(/C=C/c2ccccc2)cc1 was run?
The growth was 25.6% (inactive).

With CCOC(=O)c1c(C(F)(F)F)n([O-])c2ccc(OC)cc2[n+]1=O as the compound, how does the growth read?
The growth was 26.8% (inactive).

Which growth does the source give for NCCNc1ccc2cc(-c3nc4ccccc4[nH]3)c(=O)oc2c1 here?
Its growth is 102% (inactive).

With Nc1ccc(Sc2ccc3c4c2cccc4c(=O)n2c4ccccc4nc32)cc1 as the compound, how does the growth read?
Its growth is 20.6% (inactive).

With COc1cccc(C(=O)NNc2nc(N3CCOCC3)nc(N3CCN(C(c4ccccc4)c4ccccc4)CC3)n2)c1 as the compound, how does the growth read?
The growth was 62.4% (inactive).

C=CCN1C(=O)/C(=C\c2ccc3c(c2)CCC3)SC1=S was tested. Which growth did it give?
Its growth is 105% (inactive).

With COc1cccc(-c2nnc(COc3ccc(-c4nc5ccc(C)cc5[nH]4)cc3OC)o2)c1 as the compound, how does the growth read?
Its growth is 61.8% (inactive).

How did the growth turn out when CNC(=O)c1cc(Oc2ccc(NC(=O)Nc3ccc(Cl)c(C(C)(C)C)c3)c(F)c2)ccn1 was run?
The growth was 37.4% (inactive).

CC(=O)/C(=C\c1ccc(Cl)cc1)c1ccccc1 was tested. Which growth did it give?
Its growth is 17.1% (inactive).

For Cc1cc(C)c(C(=O)OC(C)CNC2CCCCC2)c(C)c1 (stereo not given), which growth is on record?
Its growth is 102% (inactive).

Which growth does the source give for CC(=O)Oc1ccc(C2=Cc3ccc(OC(C)=O)cc3OC2C)cc1 (stereo not given) here?
The growth was 61.5% (inactive).

CC(=O)Nc1nc(C)c(C(=O)NNC=O)s1 was tested. Which growth did it give?
Its growth is 107% (inactive).

With CCCCC(=O)N(c1ccc(Nc2c3ccccc3nc3cc([N+](=O)[O-])ccc23)cc1)S(C)(=O)=O as the compound, how does the growth read?
Its growth is 34% (inactive).

For O=C1/C(=C/c2ccc(O)cc2O)N=C2SCCCN12, which growth is on record?
The growth was 92.1% (inactive).

How did the growth turn out when Cc1ccc2c(c1)-c1cc(C)nn1-c1ccc(C#N)cc1O2 was run?
Its growth is 51.6% (inactive).

How did the growth turn out when O=C(c1ccc(Cl)cc1)c1no[n+]([O-])c1C(=O)c1ccc(Cl)cc1 was run?
Its growth is 104% (inactive).

Which growth does the source give for Nc1nsc(C(=O)c2ccc(O)cc2)n1 here?
The growth was 83.7% (inactive).

COc1ccc(C2=Cc3ccc(OC(C)=O)cc3OC2)cc1 was tested. Which growth did it give?
Its growth is 88.3% (inactive).

How did the growth turn out when Cc1nc2cc(-n3c(-c4ccc(F)cc4)nc4ccccc4c3=O)ccc2n1Cc1ccccc1 was run?
Its growth is -25.4% (active).

With Cc1nnc2c3nnc(-c4ccc(Cl)cc4)n3c3ccccc3n12 as the compound, how does the growth read?
Its growth is 96.8% (inactive).

Cc1cc(C)c2c(Nc3ncnc4c3sc3nc(C)cc(C)c34)n[nH]c2n1 was tested. Which growth did it give?
Its growth is 102% (inactive).

With CCCCNC(=O)Oc1ccc(/C(=C(\C)c2ccc(OC)cc2)c2ccc(OCCN3CCCCC3)cc2)cc1 as the compound, how does the growth read?
The growth was 47.5% (inactive).

Tested on: 786-0 renal
Assay: as above
Details: 10 µM

How did the growth turn out when COc1cc(C2CC(=O)Nc3c2c(C)nn3-c2nc3ccccc3[nH]2)cc(OC)c1O (stereo not given) was run?
The growth was 53.1% (inactive).

How did the growth turn out when CCCCC(CC#N)(CCC)CCC was run?
The growth was 95.5% (inactive).

With COc1cc(C)c2sc3ccccc3c(=O)c2c1NCCN(C)C as the compound, how does the growth read?
The growth was 65.9% (inactive).

How did the growth turn out when O=C(CCl)N1c2ccccc2Sc2ccc3ccccc3c21 was run?
The growth was -62.8% (active).

For CCOC(=O)Nc1ccc2c(c1)C(=O)N(CC)c1ccccc1O2, which growth is on record?
Its growth is 31.1% (inactive).

With COc1ccc(/C=C(\c2cc(OC)c(OC)c(OC)c2)c2nnc(-c3cccs3)o2)cc1 as the compound, how does the growth read?
Its growth is 48.9% (inactive).

COc1ccc(-c2cc(/C=C/C(=O)c3ccc(N)cc3)[nH]n2)cc1OC was tested. Which growth did it give?
Its growth is 42.6% (inactive).

With CCCCCCCCCCSC(=N)N (tested in a mixture with another compound) as the compound, how does the growth read?
The growth was 52.4% (inactive).

CC(=O)CS(C)(=O)=O was tested. Which growth did it give?
The growth was 106% (inactive).

Nc1ccc2c(c1)Cc1cc(N)c(Cl)cc1-2 was tested. Which growth did it give?
The growth was 97.7% (inactive).

With CCOC(=O)c1cc(-c2ccccc2)nc(N)n1 as the compound, how does the growth read?
The growth was 108% (inactive).

CCCOCC(O)CNCCN (stereo not given) was tested. Which growth did it give?
Its growth is 105% (inactive).

O=C(Nc1ccc(OCc2nnc(-c3ccccc3)o2)c(F)c1)Nc1ccc(Cl)c(Cl)c1 was tested. Which growth did it give?
Its growth is 82.1% (inactive).

Cc1[nH]nc2c(=S)[nH]c(=O)[nH]c12 was tested. Which growth did it give?
The growth was 97.3% (inactive).

For CCC(OC(=O)CC(C)C)c1ccccc1 (stereo not given), which growth is on record?
The growth was 95.2% (inactive).

C/C=C\COc1cc(C)c(Cl)cc1Cl was tested. Which growth did it give?
The growth was 108% (inactive).

How did the growth turn out when CC(=O)N(O)c1ccc(/C=C/c2ccccc2)cc1 was run?
Its growth is 19.9% (inactive).

How did the growth turn out when CCOC(=O)c1c(C(F)(F)F)n([O-])c2ccc(OC)cc2[n+]1=O was run?
The growth was 42.2% (inactive).

How did the growth turn out when NCCNc1ccc2cc(-c3nc4ccccc4[nH]3)c(=O)oc2c1 was run?
The growth was 106% (inactive).

With Nc1ccc(Sc2ccc3c4c2cccc4c(=O)n2c4ccccc4nc32)cc1 as the compound, how does the growth read?
The growth was 37.3% (inactive).

For COc1cccc(C(=O)NNc2nc(N3CCOCC3)nc(N3CCN(C(c4ccccc4)c4ccccc4)CC3)n2)c1, which growth is on record?
The growth was 86.6% (inactive).

Which growth does the source give for C=CCN1C(=O)/C(=C\c2ccc3c(c2)CCC3)SC1=S here?
Its growth is 104% (inactive).

With COc1cccc(-c2nnc(COc3ccc(-c4nc5ccc(C)cc5[nH]4)cc3OC)o2)c1 as the compound, how does the growth read?
The growth was 81.5% (inactive).

For CNC(=O)c1cc(Oc2ccc(NC(=O)Nc3ccc(Cl)c(C(C)(C)C)c3)c(F)c2)ccn1, which growth is on record?
Its growth is 79% (inactive).

Which growth does the source give for CC(=O)/C(=C\c1ccc(Cl)cc1)c1ccccc1 here?
Its growth is 22.9% (inactive).

Cc1cc(C)c(C(=O)OC(C)CNC2CCCCC2)c(C)c1 (stereo not given) was tested. Which growth did it give?
Its growth is 93.2% (inactive).

CC(=O)Oc1ccc(C2=Cc3ccc(OC(C)=O)cc3OC2C)cc1 (stereo not given) was tested. Which growth did it give?
Its growth is 47.5% (inactive).

With CC(=O)Nc1nc(C)c(C(=O)NNC=O)s1 as the compound, how does the growth read?
The growth was 118% (inactive).

Which growth does the source give for CCCCC(=O)N(c1ccc(Nc2c3ccccc3nc3cc([N+](=O)[O-])ccc23)cc1)S(C)(=O)=O here?
The growth was 74.3% (inactive).

For O=C1/C(=C/c2ccc(O)cc2O)N=C2SCCCN12, which growth is on record?
The growth was 81.9% (inactive).

With Cc1ccc2c(c1)-c1cc(C)nn1-c1ccc(C#N)cc1O2 as the compound, how does the growth read?
The growth was 86.4% (inactive).

For O=C(c1ccc(Cl)cc1)c1no[n+]([O-])c1C(=O)c1ccc(Cl)cc1, which growth is on record?
Its growth is -34.5% (active).

For Nc1nsc(C(=O)c2ccc(O)cc2)n1, which growth is on record?
The growth was 117% (inactive).

How did the growth turn out when COc1ccc(C2=Cc3ccc(OC(C)=O)cc3OC2)cc1 was run?
Its growth is 100% (inactive).

Which growth does the source give for Cc1nc2cc(-n3c(-c4ccc(F)cc4)nc4ccccc4c3=O)ccc2n1Cc1ccccc1 here?
The growth was 7.98% (active).

Cc1nnc2c3nnc(-c4ccc(Cl)cc4)n3c3ccccc3n12 was tested. Which growth did it give?
The growth was 97.2% (inactive).

Cc1cc(C)c2c(Nc3ncnc4c3sc3nc(C)cc(C)c34)n[nH]c2n1 was tested. Which growth did it give?
The growth was 106% (inactive).

With CCCCNC(=O)Oc1ccc(/C(=C(\C)c2ccc(OC)cc2)c2ccc(OCCN3CCCCC3)cc2)cc1 as the compound, how does the growth read?
Its growth is 17.1% (inactive).
